Screens deposited in PubChem by several laboratories.
A selection: hits, their analogues and other compounds. The true share with any hit is near 2.5%.
PKA-R2B act: PKA-R2B complex activation; P22694+P31323; PKA-R2B holoenzyme dissociation, Cy5-IP20 fluorescence polarization; R2B truncated from residue 108, S112A mutant; 0% DMSO only, 100% 113 µM cGMP; activation, % at 11.4 µM; 0.079% of 340,000 active; AID 504700;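 active = activation above a cutoff set at the mean over all compounds plus 3 SD, cut at about 18% in these data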;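 note: higher means more holoenzyme dissociation and a rise in polarization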
CHT block: inhibits the human high affinity choline transporter; Q9GZV3; B-score at 10 µM; CHT-expressing cells, membrane potential dye, choline response; active compounds read low; 0.86% of 310,000 active;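 active = B-score over 3 SD under the library average, and starting fluorescence ratio not unusually high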;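 note: choline stimulus applied at its EC90 after an EC20 pre-addition; B-score computed on integrated fluorescence ratio after choline addition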
Target sequence (Q9GZV3 whole entry, looked up): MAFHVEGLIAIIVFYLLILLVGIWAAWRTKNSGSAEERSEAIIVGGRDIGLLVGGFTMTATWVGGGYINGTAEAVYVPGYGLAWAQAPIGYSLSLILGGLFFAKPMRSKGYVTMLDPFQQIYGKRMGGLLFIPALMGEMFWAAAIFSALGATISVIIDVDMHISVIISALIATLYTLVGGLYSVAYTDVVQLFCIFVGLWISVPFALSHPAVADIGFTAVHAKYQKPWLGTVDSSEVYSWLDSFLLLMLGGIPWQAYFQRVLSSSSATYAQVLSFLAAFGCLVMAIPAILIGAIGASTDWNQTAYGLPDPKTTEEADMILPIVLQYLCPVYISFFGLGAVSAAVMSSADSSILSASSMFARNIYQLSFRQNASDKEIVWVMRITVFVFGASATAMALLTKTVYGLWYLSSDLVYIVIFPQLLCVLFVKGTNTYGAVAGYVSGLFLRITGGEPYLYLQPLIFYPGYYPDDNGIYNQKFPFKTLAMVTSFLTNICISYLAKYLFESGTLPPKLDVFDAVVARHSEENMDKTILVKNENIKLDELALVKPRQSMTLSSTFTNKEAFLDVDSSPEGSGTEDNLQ
TMEM16A inh: inhibitors of mouse TMEM16A calcium-activated chloride channel; Q8BHY3; HEK293 TMEM16A/YFP iodide influx fluorescence, ionomycin; normalized B-score (activity score, 25-100; higher = stronger inhibition) at 10 µM; 1.2% of 310,000 active;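 active = ratio plate-corrected score three or more library SD toward inhibition, starting fluorescence score within five deviations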;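 note: score derived from kinetic fluorescence span divided by baseline fluorescence per well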
PKA-R1A activ: activators of PKA-R1A complex. PKA-R1A dissociation, Cy5-IP20 fluorescence polarization; scaled: DMSO 0%, 113 µM cGMP 100%. 0.083% of 340,000 active. activation, % at 11.4 µM;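 active = percent activation above the mean of all tested compounds plus 3 SD, cut at about 19% in these data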;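 note: higher means more PKAc released from R1A so a rise in polarization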
ANO1 activ: activates or potentiates the mouse TMEM16A chloride channel; HEK293 TMEM16A/YFP-H148Q/I152L, iodide quench fluorescence; active compounds read low; B-score at 10 µM; 0.3% of 340,000 active; AID 623877;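 active = fluorescence-ratio B-score plate-corrected deviation score at least 3 library SD below zero, with starting fluorescence score within 5 deviations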;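 note: channel opened by trigger with iodide after compound preincubation; score built on the fluorescence ratio of max minus min over baseline; more negative score means more quench and so TMEM16A activation or potentiation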
CHT allo act: human CHT allosteric activation; CHT-expressing cells, membrane potential dye, choline EC20; active compounds read high; LV-AA mutant CHT in HEK293 cells; 0.49% of 310,000 active; B-score at 10 µM; Q9GZV3; AID 488977;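 active = initial fluorescence not abnormally high and integrated response B-score, plate-corrected, over 3 SD above library mean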
TMEM16A reconf: reconfirmed blocker of mouse TMEM16A calcium-activated chloride channel; shares compounds with TMEM16A inh; HEK293 TMEM16A/YFP-H148Q, iodide quench fluorescence; ionomycin added to raise cell calcium; inhibition, % at 10 µM; 39% of 2,300 active; AID 652189;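 active = mean duplicate percent inhibition, scaled so buffer wells are 0 and the reference blocker 100, over three buffer SD above buffer mean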
HEK293 Ca mobil: counter-screen for TMEM16A inhibitors: effect on calcium mobilization | shares compounds with TMEM16A inh | TMEM16A/YFP HEK293, Fluo4 calcium mobilization | calcium response (% of ionomycin), % at 10 µM | 2% of 2,300 active;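 active = duplicate-averaged calcium signal over 20% of the ionomycin maximum, relative to buffer baseline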;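 note: each well's signal is peak minus trough fluorescence divided by its pre-addition baseline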
YFP-HEK293 quench: acts in parental YFP-HEK293 cells lacking TMEM16A, counter-screen | shares compounds with TMEM16A inh | iodide YFP quench, ionomycin | YFP ratio F(max-min)/F0 at 10 µM | 2,300 tested, under 10 active | AID 652233;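 active = yellow fluorescent protein signal ratio exceeding the buffer control mean by over 5 SD of those controls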;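 note: ratio is mean of duplicate wells from kinetic YFP trace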
ClC-1 inh: rat ClC-1 inhibition, TMEM16A specificity screen; shares compounds with TMEM16A inh; CHO ClC-1-YFP, iodide influx fluorescence quench; iodide control reads 0, buffer control 100; ratio percent, % at 10 µM; 2,300 tested, under 10 active; AID 652236;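 active = duplicate-mean ratio percent above the mean of iodide-only control wells, which defines zero, plus 5 of their SD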;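 note: higher percent means stronger block of ClC-1 iodide influx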
A number is an active result; – = inactive; · = not tested or not shown.

SMILES | PKA-R2B act | CHT block | TMEM16A inh | PKA-R1A activ | ANO1 activ | CHT allo act | TMEM16A reconf | HEK293 Ca mobil | YFP-HEK293 quench | ClC-1 inh
Cc1nnc(SCC(=O)NCc2ccco2)n1-c1ccccc1 | – | – | – | – | – | – | · | · | · | ·
O=C(Nc1cccnc1)c1ccc(CN2CCc3ccccc3C2)cc1 | – | – | 25 | – | – | – | 22% | – | – | –
COc1cc(C2C(c3ccccc3)C(c3cc(OC)cc(=O)o3)C2c2ccccc2)oc(=O)c1 (configuration not stated) | – | · | · | – | – | · | · | · | · | ·
Cc1cc(O)c(C(C)C)cc1N=Nc1ccccc1C(=O)O | – | – | – | – | – | – | 38% | – | – | –
CCC(Sc1nc2cc(OC)c(OC)cc2c(=O)n1Cc1ccco1)C(=O)NCCOC (configuration not stated) | – | – | – | – | – | – | · | · | · | ·
COc1cccc(Nc2nc(-c3sc(C)nc3C)cs2)c1 | – | – | – | – | – | – | · | · | · | ·
COc1ccc(C(=O)CSc2nnc(CNC(=O)c3ccco3)n2C)cc1OC | – | – | – | – | – | – | · | · | · | ·
Cc1cc(C(C)(C)C)cc(C)c1CCNC(=O)c1ccc[n+]([O-])c1 | – | – | – | – | – | – | · | · | · | ·
CCc1cc(/C(Cc2ccccn2)=N\O)c(O)cc1O | – | – | – | – | – | – | · | · | · | ·
Cc1cc(C)nc(SCC(=O)Nc2ccc(N3CCOCC3)c(Cl)c2)n1 | – | – | 100 | – | – | – | – | – | – | –
COc1cc(C(=O)OCC(=O)N(C)C)cc(NC(=O)c2ccco2)c1OC | – | – | 100 | – | – | – | – | – | – | –
CCCc1ccc(Oc2c(-c3ccc(O)c(C)c3O)n[nH]c2C)cc1 | – | – | 100 | – | – | – | – | – | – | –
CCNC(=S)NNC(=O)c1cc(-c2cccc(C)c2)nc2ccccc12 | – | – | – | – | – | – | · | · | · | ·
CCN(CC)S(=O)(=O)c1cccc(NC(=O)COc2ccc(Cl)cc2Br)c1 | – | – | 25 | – | – | – | – | – | – | –
CCc1ccc(S(=O)(=O)/N=C2\C=C(Nc3ccc(C(=O)O)cc3)C(=O)c3ccccc32)cc1 | – | -7.23 | 100 | – | – | – | 23.0% | – | – | –
CCC1CCCCN1S(=O)(=O)c1ccc(NC(=O)c2ccncc2)cc1 (configuration not stated) | – | – | 25 | – | – | – | 22% | – | – | –
O=S(=O)(c1ccccc1)N1CCN(c2ncnc3sc(-c4ccccc4)cc23)CC1 | – | · | · | – | – | · | · | · | · | ·
Cc1ccc(CNC(=O)C(=O)NCC2OCCN2S(=O)(=O)c2ccc(Cl)cc2)cc1 (configuration not stated) | – | – | – | – | – | – | · | · | · | ·
Cc1cccc2nc(CSc3ncccc3C(=O)O)cn12 | – | – | – | – | – | – | · | · | · | ·
CCNC(=S)NNC(=O)c1cc(-c2cccc(OCC)c2)nc2ccccc12 | – | – | 25 | – | – | – | – | – | – | –
O=C(Cn1cc(C(=O)C2CC2)c2ccccc21)NCC1CCCO1 (configuration not stated) | – | – | – | – | – | – | · | · | · | ·
CCn1c(CCNC(=O)c2cccs2)nnc1SCC(=O)Nc1ccc(Cl)cc1 | – | – | 25 | – | – | – | – | – | – | –
Cc1csc2ncnc(N3CCN(C(=S)Nc4ccc(C(F)(F)F)cc4)CC3)c12 | · | – | – | · | – | – | · | · | · | ·
CCc1ccc(CN2CCN(C(=O)c3cccc(OC)c3OC)CC2)cc1 | – | – | 25 | – | – | – | – | – | – | –
O=C(Nc1ccncc1)c1ccc(Cl)c(S(=O)(=O)N2CCCCC2)c1 | – | – | 25 | – | – | – | – | – | – | –
SMILES | PKA-R2B act | CHT block | TMEM16A inh | PKA-R1A activ | ANO1 activ | CHT allo act | TMEM16A reconf | HEK293 Ca mobil | YFP-HEK293 quench | ClC-1 inh
Cc1cc(Cl)ccc1OCC(=O)NNC(=O)CCOc1ccccc1 | – | · | · | – | – | · | · | · | · | ·
CCC1(c2ccccc2)NC(=O)N(CC(=O)Nc2ccccc2C(=O)N2CCCCC2)C1=O (configuration not stated) | – | – | – | – | – | – | · | · | · | ·
COc1cc2c(cc1NCc1ccccn1)oc1ccccc12 | – | – | 100 | – | – | – | – | – | – | –
O=C(CN(Cc1ccco1)C(=O)c1cc(=O)[nH]c2ccccc12)Nc1ccccc1Br | – | – | 100 | – | – | – | – | – | – | –
COc1ccc(C(=O)NCCCN=C2NS(=O)(=O)c3ccccc32)cc1 | – | – | – | – | – | – | · | · | · | ·
O=C(CSc1nc2ncc(Br)cc2[nH]1)Nc1ccccc1-c1ccccc1 | – | – | 100 | – | – | – | – | – | – | –
CCN1CCN(CC(=O)N2N=C(c3cccs3)CC2c2ccc(OC)c(OC)c2)C(=O)C1=O (configuration not stated) | – | – | – | – | – | – | · | · | · | ·
CN1C(=O)C2(OCC(CO)([N+](=O)[O-])CO2)c2ccccc21 (configuration not stated) | – | – | – | – | – | – | · | · | · | ·
O=C(Nc1nnc(C2CC2)s1)c1ccc(Cl)c(S(=O)(=O)N2CCc3ccccc3C2)c1 | – | – | 100 | – | – | – | 26% | – | – | –
CC(C)c1ccc(S(=O)(=O)Nc2ccc3c(c2)OCO3)cc1 | – | · | · | – | – | · | · | · | · | ·
Oc1ccc(NCc2cccc(OCc3ccccc3)c2)cc1 | – | – | 25 | – | – | – | – | 26% | – | –
Cc1ccc2cc(C=O)c(N3CCOCC3)nc2c1C | – | – | – | – | – | – | · | · | · | ·
Cc1cc(C(=O)OCC(=O)Nc2cccc(S(=O)(=O)N(C)C)c2)c2ccccc2n1 | – | – | – | – | – | – | – | – | – | –
COc1ccccc1NS(=O)(=O)c1cccc(C(=O)NC2CCN(Cc3ccccc3)CC2)c1 | – | – | 100 | – | – | – | 56% | – | – | –
COc1cccc2c1C(=O)C=C(C)C2=O | – | – | 25 | – | – | – | – | 24.5% | – | –
